# Hits are enriched below; roughly 0.41% of the tested compounds scored in any of these assays.
# TRPV1 agonist: activates the human vanilloid receptor TRPV1 | Q8NER1 | TRPV1-expressing cells, Fluo-8 calcium influx, agonist mode | activation, % at 8.33 µM | actives 0.19% (n = 320,000) | AID 540275; in the data active = activation above about 80%; inconclusive = between about 30% and that limit; note: 0% is about no effect
#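 Fluo-8 calcium influx in TRPV1-expressing cells, kinetic read (ex 480/em 520 nm). Compound added and read 3 min for agonist activity, followed by capsaicin at EC20 final and 2 min further read for enhancement.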
# TRPV1 potentiator: human TRPV1 potentiation; AID 540277; potentiation, % at 8.33 µM; TRPV1-expressing cells, Fluo-8 calcium influx, capsaicin EC20 potentiation; actives 0.02% (n = 320,000); in the data active = potentiation above about 80%; inconclusive = between about 30% and that limit; note: 0% is about no effect
#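 Cells expressing TRPV1 were dye-loaded with Fluo-8 and read kinetically: 10 s baseline, 3 min after compound (agonist portion), then 2 min after EC20 capsaicin (allosteric enhancer portion). Calcium-bound dye fluorescence at 480/520 nm.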
# TRPML1 agonist: agonists of human TRPML1 channel. actives 0.12% (n = 410,000). TRPML1-expressing cells, Ca2+ dye fluorescence, FDSS. Q9GZU1. activation, % (concentration not given with the values); in the data active = activation above about 50%; inconclusive = mostly about 30% to 49%; note: 0% is about no effect
#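 Tet-induced TRPML1-DL cells, 1,500 per well, cultured overnight, were loaded with a no-wash Ca2+ dye for 45–90 min. Calcium fluorescence was recorded on the FDSS for 110 s after compound addition, before the EC80 agonist (4 uM 54-4) was added.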
# TRPML1 blocker: inhibitors of human TRPML1 channel. activity change, negative = inhibition, % (no concentration beside the values). actives 0.02% (n = 390,000). Q9GZU1. TRPML1-inducible cells, Ca2+ dye fluorescence, FDSS; active compounds read low; inhibition of EC80 agonist-evoked calcium signal; in the data active = activity change below about -50%; inconclusive = between about -30% and that limit;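 note: stimulus is agonist 54-4 at its EC80 concentration; % is set by controls: 0 for no effect and ±100 for the full control effect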
#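 Calcium fluorescence in TRPML1-DL cells induced overnight with Tet: a 110 s read after compound pin addition, then a 110 s antagonist read after challenge with 54-4 at 4 uM final (EC80).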
# A-T KAP1 phos: candidate therapy for ataxia-telangiectasia; actives 0.19% (n = 320,000); F2112 A-T fibroblasts, KAP-1 phosphorylation AlphaLISA; neocarzinostatin DNA damage 30 min before lysis; AID 485349; Potency, µM (doses to about 57.5 µM), for the others: top-dose activation, usual class: activators; active = well fitted activation curve with a large enough effect; inconclusive = small, poorly fitted or top-dose-only effect; inactive = no such curve, though single readings can be large or run the other way; note: potency is the fitted concentration of half-maximal effect; % of control where 0% means no effect; nearly all actives have a fitted effect of over 45% in size
#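 ATM-like activity read as KAP-1 phosphorylation via AlphaLISA donor/acceptor antibody pairs after lysis and 6 hr at 25C. Cells were ATM-null patient fibroblasts (F2112, hTERT), dosed 60 min, then exposed to the DSB inducer NCS for 30 min.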
# Active calls of the source: *; ? = inconclusive; · = no result shown; [ ] = remark or other dose.
SMILES,TRPV1 agonist,TRPV1 potentiator,TRPML1 agonist,TRPML1 blocker,A-T KAP1 phos
CCSc1nc2ccccc2n1C(=O)/C=C\c1ccc(OC)c(OC)c1,0.8,-11.9,2.7,-0.3,17.8µM*
O=C1c2cccc3c(O)ccc(c23)C(=O)N1Cc1ccco1,?,-7.3,99.2*,-18.7,2.6%
COc1ccc(/C=C2\CC/C(=C\c3ccc(OC)c(OC)c3)C2=O)cc1OC,-4.8,20.5,4.1,21.0,-9.5%
CCn1c(C)c(C(=O)O)c2cc(OC)c3ccccc3c21,8.7,-5.9,-0.7,-1.5,10µM*
CCN(CC)CCN(Cc1cc2cc(C)ccc2[nH]c1=O)C(=O)Nc1ccccc1OC,-2.4,87.6*,1.7,-1.6,1.7%
C[C@@H]1[C@H](c2ccccc2)OCCS(=O)(=O)N1Cc1cccc(Cl)c1,·,·,-0.5,·,·
Cc1cccc(OCC(=O)N(Cc2cccs2)C2CCS(=O)(=O)C2)c1 (centres undefined),2.9,9.5,-0.4,5.2,3.0%
CCN1C/C(=C\c2cccc([N+](=O)[O-])c2)C(=O)/C(=C/c2cccc([N+](=O)[O-])c2)C1,-1.2,-5.2,0.3,1.3,22.4µM*
Cc1cc(C)nc(N2CCCC(C(=O)Nc3ccc4c(c3)OCO4)C2)n1 (centres undefined),82.7*,6.8,1.5,45.3,0.1%
COc1cc2nc(N3CCOCC3)nc(NC3CCN(C)CC3)c2cc1OC,·,·,-0.4,·,·
CCC(CO)Oc1cc(NC(=O)c2ccc(OC)cc2)c2ncn(C(C)C)c2c1 (centres undefined),·,·,0.0,-57.4*,-6.2%
O=[N+]([O-])c1ccc(O/N=[N+](\[O-])N2CCCC2)c([N+](=O)[O-])c1,·,·,1.2,4.6,·
CN(C)c1ccc(/C=C/c2ccnc3cc(Cl)ccc23)cc1,·,·,105.4*,·,·
O=C(Nc1ccc2c(c1)Cc1ccccc1-2)c1ccncc1,81.2*,-11.7,-1.0,5.7,0.8%
CCc1ccc(Nc2ccc(C(N)=O)cc2[N+](=O)[O-])cc1,6.0,-4.3,2.3,0.0,-1.2%
CCOC(=O)c1ccc(Nc2ncnc3c2cnn3C)cc1,82.5*,2.3,0.4,20.6,-4.9%
COc1ccc(C(=O)NCC(=O)N2CCN(c3ccccc3)CC2)cc1,0.7,-2.1,-0.1,-0.2,-2.3%
CN(C)c1ccc(/C=C2\C=Cc3ccccc32)cc1F,·,·,-0.4,·,·
COCCN(C(=S)Nc1ccccc1C)C(C)c1ccco1 (centres undefined),-2.2,16.4,0.5,-13.3,31.6µM*
Cc1ccc2c(c1)CCCN2C(=O)c1cnn2c1NC(=C1CC1)C=C2C(F)F,·,·,-0.1,·,·
Cc1onc(-c2ccccc2)c1C(O)c1ccc(F)cc1 (centres undefined),6.7,-7.3,3.6,7.2,31.6µM*
COc1cccc2c1C(=O)/C(=C\c1ccc(N(C)C)cc1)C2,·,·,62.1*,·,·
CC(=O)OC1C(N2CCCCC2)c2c(ccc(/C=C/C(=O)N3CCCCC3)c2O)OC1(C)C (centres undefined),80.6*,-18.1,1.8,8.0,0.5%
CCCn1nc(NC(=O)c2ccco2)c2cc3ccc(C)cc3nc21,?,-1.7,2.4,-14.4,25.5%
Cc1ccc(NC(=O)C2CCCN(C(=O)Nc3ccc(F)cc3)C2)cc1 (centres undefined),?,-3.0,0.1,-0.8,-1.8%
SMILES,TRPV1 agonist,TRPV1 potentiator,TRPML1 agonist,TRPML1 blocker,A-T KAP1 phos
CC(OC(=O)C1CCN(S(=O)(=O)c2ccc(C(C)(C)C)cc2)CC1)C(=O)N(C)C1CCCCC1 (centres undefined),·,·,94.9*,-17.0,·
Cc1ccc(OCC(=O)N(Cc2cccs2)C2CCS(=O)(=O)C2)cc1C (centres undefined),-2.1,-13.1,0.9,-18.1,2.24µM*
O=S(=O)(NCCN1CCCC1)c1ccc(Br)cc1,0.3,-1.1,0.5,-7.9,1.2%
c1coc(-c2nc3cc4ccccc4cc3nc2-c2ccco2)c1,-1.2,-8.4,1.6,9.8,·
C=CCN(c1ccccc1)S(=O)(=O)c1ccc2[nH]cc(C(=O)NCCOC)c(=O)c2c1,-0.8,1.3,0.9,-4.4,-1.9%
O=[N+]([O-])c1ccc2c(c1)C=CC2,·,·,-0.4,·,·
Cn1ncc(Oc2ccc([N+](=O)[O-])cc2)c(Cl)c1=O,2.6,-14.1,-0.3,6.5,39.8µM*
